Results reported in PubChem BioAssay AID1159580 (chemical genetic matrix, 2015).
Where “and” joins values, the source holds several entries; their conditions need not be identical. Equal values may be shown once. Among all 5,500 compounds or so, about 2,000 (36%) were called active. Inconclusive results (about 18%) are left out. Rule as the data show it: active = normalized growth mostly below about 0.91 (no sharp cut-off); inconclusive = no clear call, values can overlap the other calls; inactive = mostly above about 0.92. This is one part of the list.

Assay: chemical genetic growth profiling, strain panel (AID 1159580);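 also: tested at 20 µM; growth read once vehicle control cultures reached saturation at 30 °C; 1 = growth at the plate median or of vehicle wells; lower values mean less growth of the strain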
Details: S. cerevisiae deletion strains, growth OD

Measured: normalized growth

CC(=O)O[C@@H]1C[C@@]2(C)[C@H](c3ccoc3)C[C@H]3O[C@]32[C@]2(C)C(=O)C(O)=C3C(C)(C)C(=O)C=C[C@]3(C)C12 (stereo not given in full)
inactive: locus YAL021C, strain ccr4, stronger effect = lower value 0.983 | locus YAL030W, strain snc1, stronger effect = lower value 0.968 | locus YBL061C, strain skt5, stronger effect = lower value 0.953 | locus YBR021W, strain FUR4, stronger effect = lower value 1.05 | locus YBR023C, strain chs3, stronger effect = lower value 0.947 | locus YBR171W, strain sec66, stronger effect = lower value 0.929 | locus YBR229C, strain ROT2, stronger effect = lower value 0.927 | locus YBR231C, strain swc5, stronger effect = lower value 0.94 | locus YBR279W, strain paf1, stronger effect = lower value 0.97 | locus YCL016C, strain dcc1, stronger effect = lower value 0.969 | locus YCL061C, strain MRC1, stronger effect = lower value 0.96 | locus YCL069W, strain vba3, stronger effect = lower value 0.956 | locus YCR088W, strain abp1, stronger effect = lower value 0.951 | locus YDL005C, strain med2, stronger effect = lower value 0.958 | locus YDL035C, strain GPR1, stronger effect = lower value 0.914 | locus YDL040C, strain nat1, stronger effect = lower value 0.953 | locus YDL101C, strain DUN1, stronger effect = lower value 0.933 | locus YDL134C, strain PPH21, stronger effect = lower value 0.921 | locus YDL185W, strain tfp1, stronger effect = lower value 0.931 | locus YDR001C, strain nth1, stronger effect = lower value 0.968 | locus YDR069C, strain doa4, stronger effect = lower value 0.942 | locus YDR150W, strain NUM1, stronger effect = lower value 0.969 | locus YDR195W, strain ref2 1.04 | locus YDR297W, strain sur2, stronger effect = lower value 0.954 | locus YDR334W, strain swr1, stronger effect = lower value 0.963 | locus YDR335W, strain msn5, stronger effect = lower value 0.969 | locus YDR388W, stronger effect = lower value 0.951 | locus YEL003W, strain gim4, stronger effect = lower value 0.927 | locus YEL037C, strain rad23, stronger effect = lower value 0.961 | locus YEL061C, strain CIN8 (second series), stronger effect = lower value 0.955 | locus YEL061C, strain CIN8, stronger effect = lower value 0.965 | locus YER015W, strain faa2, stronger effect = lower value 0.966 | locus YER016W, strain bim1, stronger effect = lower value 0.953 | locus YER110C, stronger effect = lower value 0.953 | locus YER111C, strain swi4, stronger effect = lower value 0.94 | locus YFR010W, strain ubp6, stronger effect = lower value 0.955 | locus YGL078C, strain dbp3, stronger effect = lower value 0.975 | locus YGL167C, strain pmr1, stronger effect = lower value 0.957 | locus YGL173C, strain kem1, stronger effect = lower value 0.924 | locus YGL227W, strain vid30, stronger effect = lower value 0.964 | locus YGL240W, strain doc1, stronger effect = lower value 0.94 | locus YGL248W, strain PDE1, stronger effect = lower value 0.933 | locus YGR135W, strain pre9, stronger effect = lower value 0.954 | locus YHR013C, strain ard1, stronger effect = lower value 0.853 | locus YHR027C, strain rpn1, stronger effect = lower value 0.965 | locus YHR030C, strain SLT2, stronger effect = lower value 0.887 | locus YHR079C, strain IRE1 (second series), stronger effect = lower value 0.952 | locus YHR079C, strain IRE1, stronger effect = lower value 0.926 | locus YHR094C, strain hxt1, stronger effect = lower value 0.957 | locus YHR200W, strain rpn10, stronger effect = lower value 0.943 | locus YIL073C, strain SPO22, stronger effect = lower value 0.811 | locus YIL125W, strain kgd1, stronger effect = lower value 0.966 | locus YIR030C, strain dcg1, stronger effect = lower value 0.959 | locus YJL092W, strain hpr5, stronger effect = lower value 0.945 | locus YJL095W, strain BCK1 (second series), stronger effect = lower value 0.967 | locus YJL115W, strain asf1, stronger effect = lower value 0.98 | locus YJL134W, strain LCB3, stronger effect = lower value 0.958 | locus YJL154C, strain vps35, stronger effect = lower value 0.985 | locus YJL164C, strain tpk1, stronger effect = lower value 0.927 | locus YJL168C, strain set2, stronger effect = lower value 0.961 | locus YJL187C, strain SWE1 (second series), stronger effect = lower value 0.958 | locus YJL187C, strain SWE1, stronger effect = lower value 0.953 | locus YJR043C, strain POL32, stronger effect = lower value 0.97 | locus YJR066W, strain TOR1, stronger effect = lower value 0.888 | locus YKL009W, strain mrt4, stronger effect = lower value 0.94 | locus YKL068W, stronger effect = lower value 0.962 | locus YKL085W, strain MDH1 (second series), stronger effect = lower value 0.993 | locus YKL085W, strain MDH1, stronger effect = lower value 0.993 | locus YKL160W, strain elf1, stronger effect = lower value 0.969 | locus YKR026C, strain gcn3, stronger effect = lower value 0.965 | locus YKR091W, strain srl3, stronger effect = lower value 0.971 | locus YLL001W, strain dnm1, stronger effect = lower value 0.979 | locus YLL026W, stronger effect = lower value 0.96 | locus YLL041C, strain sdh2, stronger effect = lower value 0.976 | locus YLR027C, strain aat2, stronger effect = lower value 0.942 | locus YLR058C, strain SHM2, stronger effect = lower value 0.936 | locus YLR102C, strain apc9, stronger effect = lower value 0.958 | locus YLR113W, strain HOG1, stronger effect = lower value 0.911 | locus YLR258W, strain gsy2, stronger effect = lower value 0.948 | locus YLR342W, strain FKS1, stronger effect = lower value 0.921 | locus YLR357W, strain rsc2, stronger effect = lower value 1.03 | locus YLR370C, strain arc18, stronger effect = lower value 0.927 | locus YLR384C, strain iki3, stronger effect = lower value 0.956 | locus YML016C, strain PPZ1, stronger effect = lower value 0.946 | locus YML120C, strain ndi1, stronger effect = lower value 0.961 | locus YML124C, strain tub3, stronger effect = lower value 0.963 | locus YMR058W, strain fet3, stronger effect = lower value 0.937 | locus YMR078C, strain ctf18, stronger effect = lower value 0.925 | locus YMR125W, strain sto1, stronger effect = lower value 0.957 | locus YMR129W, stronger effect = lower value 0.977 | locus YMR205C, strain PFK2, stronger effect = lower value 0.886 | locus YMR223W, strain ubp8, stronger effect = lower value 0.922 | locus YMR307W, strain GAS1, stronger effect = lower value 0.61 | locus YNL067W, strain RPL9B, stronger effect = lower value 0.985 | locus YNL128W, strain TEP1, stronger effect = lower value 0.914 | locus YNL183C, strain NPR1, stronger effect = lower value 0.909 | locus YNL209W, strain ssb2, stronger effect = lower value 0.974 | locus YNL233W, strain BNI4, stronger effect = lower value 0.935 | locus YNL248C, strain rpa49, stronger effect = lower value 0.952 | locus YNL250W, strain rad50, stronger effect = lower value 1.02 | locus YNL271C, strain bni1, stronger effect = lower value 0.945 | locus YNL298W, strain CLA4, stronger effect = lower value 0.953 | locus YNL322C, strain KRE1 (second series), stronger effect = lower value 0.956 | locus YNR049C, strain mso1, stronger effect = lower value 0.959 | locus YOL006C, strain TOP1, stronger effect = lower value 0.771 | locus YOL012C, strain htz1 0.819 | locus YOR001W, strain rrp6, stronger effect = lower value 0.92 | locus YOR061W, strain CKA2, stronger effect = lower value 0.923 | locus YOR069W, strain VPS5, stronger effect = lower value 0.969 | locus YOR070C, strain gyp1, stronger effect = lower value 0.949 | locus YOR080W, strain dia2, stronger effect = lower value 0.965 | locus YOR083W, strain WHI5, stronger effect = lower value 0.976 | locus YOR106W, strain vam3, stronger effect = lower value 0.942 | locus YOR136W, strain idh2, stronger effect = lower value 0.941 | locus YOR231W, strain MKK1, stronger effect = lower value 0.918 | locus YOR265W, strain rbl2, stronger effect = lower value 0.963 | locus YOR290C, strain snf2, stronger effect = lower value 0.929 | locus YOR316C, strain cot1, stronger effect = lower value 0.962 | locus YPL055C, strain LGE1, stronger effect = lower value 0.803 | locus YPL078C, strain atp4, stronger effect = lower value 0.973 | locus YPL106C, strain sse1, stronger effect = lower value 0.974 | locus YPL240C, strain hsp82, stronger effect = lower value 0.956 | locus YPL241C, strain CIN2, stronger effect = lower value 0.966 | locus YPL256C, strain CLN2, stronger effect = lower value 0.91 | locus YPR119W, strain clb2, stronger effect = lower value 0.959 | locus YPR141C, strain kar3, stronger effect = lower value 0.957 | locus YPR167C, strain met16, stronger effect = lower value 0.945
active: locus YAL026C, strain drs2, stronger effect = lower value 0.892 | locus YBR009C, strain hhf1, stronger effect = lower value 0.867 | locus YCL011C, strain gbp2, stronger effect = lower value 0.88 | locus YCL029C, strain bik1, stronger effect = lower value 0.907 | locus YDL074C, strain BRE1, stronger effect = lower value 0.754 | locus YDL192W, strain arf1, stronger effect = lower value 0.822 | locus YDR101C, strain arx1, stronger effect = lower value 0.908 | locus YDR137W, strain rgp1, stronger effect = lower value 0.639 | locus YDR159W, strain sac3, stronger effect = lower value 0.777 | locus YDR162C, strain NBP2, stronger effect = lower value 0.658 | locus YDR318W, strain mcm21, stronger effect = lower value 0.844 | locus YDR392W, strain spt3, stronger effect = lower value 0.326 | locus YDR502C, strain sam2, stronger effect = lower value 0.896 | locus YER155C, strain BEM2 (second series), stronger effect = lower value 0.826 | locus YER155C, strain BEM2, stronger effect = lower value 0.902 | locus YER167W, strain BCK2, stronger effect = lower value 0.896 | locus YGL086W, strain mad1, stronger effect = lower value 0.839 | locus YGL253W, strain hxk2, stronger effect = lower value 0.866 | locus YGR078C, strain PAC10, stronger effect = lower value 0.844 | locus YGR229C, strain SMI1, stronger effect = lower value 0.787 | locus YGR252W, strain gcn5, stronger effect = lower value 0.74 | locus YHR129C, strain ARP1, stronger effect = lower value 0.889 | locus YHR142W, strain chs7, stronger effect = lower value 0.861 | locus YIL066C, strain RNR3, stronger effect = lower value 0.766 | locus YJL129C, strain trk1, stronger effect = lower value 0.822 | locus YJL166W, strain qcr8, stronger effect = lower value 0.873 | locus YKR001C, strain vps1, stronger effect = lower value 0.812 | locus YLR039C, strain RIC1, stronger effect = lower value 0.513 | locus YLR221C, strain rsa3, stronger effect = lower value 0.863 | locus YLR262C, strain YPT6 (second series), stronger effect = lower value 0.669 | locus YLR262C, strain YPT6, stronger effect = lower value 0.483 | locus YLR268W, strain sec22, stronger effect = lower value 0.832 | locus YLR320W, strain mms22, stronger effect = lower value 0.816 | locus YLR371W, strain rom2, stronger effect = lower value 0.731 | locus YLR418C, strain cdc73, stronger effect = lower value 0.35 | locus YML032C, strain rad52, stronger effect = lower value 0.853 | locus YMR231W, strain pep5, stronger effect = lower value 0.927 | locus YNL071W, strain lat1, stronger effect = lower value 0.736 | locus YNL307C, strain MCK1, stronger effect = lower value 0.571 | locus YNR052C, strain pop2, stronger effect = lower value 0.882 | locus YOL147C, strain pex11, stronger effect = lower value 0.818 | locus YOR144C, strain elg1, stronger effect = lower value 0.864 | locus YOR184W, strain ser1, stronger effect = lower value 0.744 | locus YOR270C, strain vph1, stronger effect = lower value 0.776 | locus YPL051W, strain arl3, stronger effect = lower value 0.895 | locus YPR163C, strain tif3, stronger effect = lower value 0.757 | strain wtn01, stronger effect = lower value 0.864
0.749 (active) and 0.918 (inactive): locus YJL095W, strain BCK1, stronger effect = lower value
